From ChEMBL document CHEMBL3988442, “University of Dundee, Small-Polar-MMV Screening Library” (2021)
Out of some 85,000 compounds screened, about 440 (0.52%) showed an effect of 50% or more. Shown is part of a subset that was picked to be rich in strong results.

Test: In vitro enzyme assay to detect hydrolysis of chlorophenol red-beta-D-[…] directly proportional to the number of Toxoplasma stably expressing beta-galactosidase
Format: functional, organism-based, Toxoplasma gondii
Design: scale not given: in the data most compounds retested in dose-response had high values

Cn1cccc1CNCC1CCCn2cc(C(C)(C)C)nc21 (centres undefined)
Percent Effect (10 µM): 2.504%

Cc1csc(CN2CCC3(CC2)COC(COc2ccccn2)C3)n1 (centres undefined)
Percent Effect (10 µM): -8.461%

Cc1ccc(F)c(NC(=O)N2CCOCC2CO)c1 (centres undefined)
Percent Effect (50 µM): 2.099%

CC(NS(=O)(=O)N(C)C)c1ccccc1 (centres undefined)
Percent Effect (50 µM): -35.13%

CCS(=O)(=O)N(CCc1cccs1)CC(=O)NC
Percent Effect (50 µM): 65.25%

CCc1nc(NCCCn2cccn2)c2c(n1)c(C)nn2CC
Percent Effect (10 µM): 14.75%

N#Cc1cccc(NC(=O)NC2CCS(=O)(=O)C2)c1 (centres undefined)
Percent Effect (50 µM): 1.062%

CCn1c(SCC(N)=O)nnc1C(C)NC(=O)c1ccc(Cl)cc1 (centres undefined)
Percent Effect (10 µM): 74.14%

CC(C)(CC1CCCNC1)C(N)=O (centres undefined)
Percent Effect (50 µM): 7.36%

CC(C)(C)C(=O)CCN1CCCCC1
Percent Effect (50 µM): 28.4%

CC(NC(=O)C1CCNCC1)c1cccc(F)c1 (centres undefined)
Percent Effect (50 µM): 17.33%

Cc1ccc(CN2Cc3nnn(C)c3C(COCC3CC3)C2)s1.O=C(O)C(F)(F)F (centres undefined)
Percent Effect (10 µM): -9.58%

CC(C)c1ccc(S(=O)(=O)C(C)C(N)=O)cc1 (centres undefined)
Percent Effect (50 µM): -3.645%

Cn1nccc1CCC(=O)NCC[C@@H]1CCCN1
Percent Effect (50 µM): 2.008%

CCCNC(=O)c1ccc(CN2CCCC2)cc1
Percent Effect (50 µM): 0.8478%

CC(=O)c1ccc(F)cc1NCC(=O)NC1CC1
Percent Effect (50 µM): 5.192%

CC(=O)Nc1cn[nH]c1
Percent Effect (50 µM): -20.18%

CCOc1ncccc1C(=O)N1CCCN(CC)CC1
Percent Effect (50 µM): 8.353%

CCN(Cc1nonc1C)C(=O)Cn1nc(C(F)(F)F)cc1C
Percent Effect (10 µM): 32.79%

Clc1ccc2nc(N3CCC(NCCCC4CCOC4)CC3)sc2c1 (centres undefined)
Percent Effect (10 µM): -1.385%

COCCNS(=O)(=O)c1ccc(CN)cc1
Percent Effect (50 µM): -7.365%

CC(NC(=O)NCCN1CCCCCC1=O)c1nncn1C (centres undefined)
Percent Effect (10 µM): 3.231%

Cc1cc(-c2nc(-c3cccc(CN4CCOCC4)c3)no2)no1
Percent Effect (10 µM): 8.772%

O=C(NCC1CCCO1)c1nc2c(s1)CCCN2Cc1ccccc1 (centres undefined)
Percent Effect (10 µM): -17.89%

Cc1ccc(CNC(=O)C2CCCCC(=O)N2)o1 (centres undefined)
Percent Effect (50 µM): 50.04%

OCCCN(Cc1ccccc1)Cc1ccccn1
Percent Effect (50 µM): -0.1376%

CC(C)CC(=O)Nc1cc(C(C)C)n[nH]1
Percent Effect (50 µM): 12%

CN(Cc1ccc2c(c1)OCCO2)Cc1nnnn1-c1ccccc1
Percent Effect (10 µM): -19.55%

Cc1cc(C2CCCN2)no1 (centres undefined)
Percent Effect (50 µM): -6.252%

O=S(=O)(CCN1CCC(CO)CC1)c1ccccc1
Percent Effect (50 µM): -26.81%

CCNC(=O)c1cc2ccccc2n1C
Percent Effect (50 µM): -19.31%

Cc1cc(C)n(C2=NC(NCCC(C)C)c3c(sc4c3CCCC4)N2)n1 (centres undefined)
Percent Effect (10 µM): -32.33%

CCn1nc(C)c2nc(C(C)C)nc(NCCCn3ccnc3)c21
Percent Effect (10 µM): 76.16%

Cc1nc(C2CCCN2CC(=O)NCCc2ccsc2)no1 (centres undefined)
Percent Effect (10 µM): 7.324%

CC(=O)NCc1cccc(OCc2ccccn2)c1
Percent Effect (50 µM): 53.39%

Cc1oc(C(C)C)cc1C(=O)N1CCN(c2cnn(C)c(=O)c2)CC1
Percent Effect (10 µM): 15.5%

Cc1nc(N2CCN(C(=O)c3ccncc3)CC2)c2c(n1)c(C)nn2C
Percent Effect (10 µM): 77.24%

Cc1ccc(F)cc1C(=O)NC1CCCNC1 (centres undefined)
Percent Effect (50 µM): 83.09%

CC(=O)N1CCN(c2ncnc3cc4c(cc23)OCCO4)CC1
Percent Effect (10 µM): 56.5%
